Results from PubChem BioAssay AID623994 (NMMLSC, 2012).
Potency and affinity values are given separately. Active and inactive are the calls of the source.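 The calls were made as follows: active = compounds whose fitted concentration for half the maximal dye retention is below 100 µM; inactive = the rest.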

Target: Multidrug resistance protein CDR2 (Candida albicans (strain SC5314 / ATCC MYA-2876)) (UniProt P78595)
Assay: blockers of Nile Red efflux by Candida CDR2 – S. cerevisiae AD1-8u, singleplex, Cherry Pick2 set, dose response (AID 623994)

Sequence of Multidrug resistance protein CDR2 (Candida albicans (strain SC5314 / ATCC MYA-2876)) (P78595 whole entry, looked up): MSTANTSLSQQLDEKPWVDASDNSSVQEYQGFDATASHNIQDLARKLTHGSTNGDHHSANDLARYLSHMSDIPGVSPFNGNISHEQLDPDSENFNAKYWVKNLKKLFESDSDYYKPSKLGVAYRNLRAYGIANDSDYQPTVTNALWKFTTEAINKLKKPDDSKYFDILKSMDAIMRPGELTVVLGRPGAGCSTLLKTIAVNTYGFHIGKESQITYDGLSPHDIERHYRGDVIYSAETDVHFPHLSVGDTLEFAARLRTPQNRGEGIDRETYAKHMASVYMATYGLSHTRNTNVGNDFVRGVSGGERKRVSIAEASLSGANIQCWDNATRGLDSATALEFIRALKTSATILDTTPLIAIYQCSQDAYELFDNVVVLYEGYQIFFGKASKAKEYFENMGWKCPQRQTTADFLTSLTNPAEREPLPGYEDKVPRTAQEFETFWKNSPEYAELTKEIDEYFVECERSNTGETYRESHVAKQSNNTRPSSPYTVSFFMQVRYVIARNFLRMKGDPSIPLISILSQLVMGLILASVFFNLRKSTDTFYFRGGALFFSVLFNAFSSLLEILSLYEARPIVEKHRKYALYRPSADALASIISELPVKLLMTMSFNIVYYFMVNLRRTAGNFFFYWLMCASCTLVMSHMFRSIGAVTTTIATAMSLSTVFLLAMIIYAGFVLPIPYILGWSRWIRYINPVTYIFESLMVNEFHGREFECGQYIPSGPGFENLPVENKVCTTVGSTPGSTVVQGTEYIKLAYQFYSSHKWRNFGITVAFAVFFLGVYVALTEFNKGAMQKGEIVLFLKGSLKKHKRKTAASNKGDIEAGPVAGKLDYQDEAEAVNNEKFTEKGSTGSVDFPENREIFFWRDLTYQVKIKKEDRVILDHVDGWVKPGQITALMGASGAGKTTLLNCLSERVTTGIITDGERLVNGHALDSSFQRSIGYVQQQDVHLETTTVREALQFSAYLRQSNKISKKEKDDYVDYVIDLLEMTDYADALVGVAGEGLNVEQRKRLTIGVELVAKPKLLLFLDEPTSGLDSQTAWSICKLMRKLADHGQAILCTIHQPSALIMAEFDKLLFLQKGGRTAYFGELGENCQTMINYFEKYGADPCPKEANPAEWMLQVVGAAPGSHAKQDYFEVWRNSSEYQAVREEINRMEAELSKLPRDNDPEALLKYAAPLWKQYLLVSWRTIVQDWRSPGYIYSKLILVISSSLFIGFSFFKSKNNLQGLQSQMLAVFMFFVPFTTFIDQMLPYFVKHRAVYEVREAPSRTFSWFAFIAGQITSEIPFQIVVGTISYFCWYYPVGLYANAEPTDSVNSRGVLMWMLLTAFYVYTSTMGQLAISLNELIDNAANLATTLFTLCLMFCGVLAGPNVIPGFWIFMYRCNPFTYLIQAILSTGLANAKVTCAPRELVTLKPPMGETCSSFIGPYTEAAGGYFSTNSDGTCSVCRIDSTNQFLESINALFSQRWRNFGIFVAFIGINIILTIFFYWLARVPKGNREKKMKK

SMILES	outcome
CCOc1cccc2sc(NC(=O)c3ccc(Br)s3)nc12	inactive
C[C@@]12C(=O)Nc3ccc(Cl)cc3C(=O)N1[C@H]1c3cc(Cl)ccc3OC[C@@H]1[C@@H]2c1ccccc1	inactive
Cc1ccc(O)c(C(=O)c2cnc3c(c2)CN(C)C(=O)N3)c1	inactive
N#CC(C(=O)NCc1ccccc1)c1nc2ccccc2nc1N1CCCC1 (stereo not given)	inactive
Cc1ccc(CNC(=O)C2CCC(CNc3nc(=S)[nH]c4ccccc34)CC2)cc1 (stereo not given)	inactive
O=C(C1CCCN(c2ncnc3c2nc2n3CCCCC2)C1)N1CCN(c2ccccc2F)CC1 (stereo not given)	inactive
CCCCN1Cc2cc(C(=O)c3cc(OC)ccc3O)cnc2NC1=O	inactive
Cc1ccc2c(c1)[C@H]1[C@H](CO2)[C@H](c2ccccc2)[C@]2(C)C(=O)Nc3cc(F)c(F)cc3C(=O)N12	inactive
COc1ccc(C2CC(c3ccccc3C(F)(F)F)=NN2c2ccc(S(N)(=O)=O)cc2)cc1 (stereo not given)	inactive
O=C(C1CCCN(c2ncnc3c2nc2n3CCCCC2)C1)N1CCN(c2ccccc2)CC1 (stereo not given)	inactive
NS(=O)(=O)c1ccc(N2N=C(c3ccc(Br)cc3)CC2c2ccc(F)cc2)cc1 (stereo not given)	inactive
NS(=O)(=O)c1ccc(N2N=C(c3ccccc3)CC2c2ccc(Br)cc2)cc1 (stereo not given)	inactive
COc1ccc2c(c1)OC[C@H]1[C@H]2N2C(=O)c3ccc(C)cc3NC(=O)[C@@]2(C)[C@H]1c1ccccc1	inactive
COc1ccc(CCOC(=O)c2ccc(N)c([N+](=O)[O-])c2)cc1	inactive
O=C(NCCc1ccc(Cl)cc1)C1CCC(CNc2nc(=S)[nH]c3ccccc23)CC1 (stereo not given)	inactive
CCC(=O)N1CCN(c2ccc(Cl)cc2NC(=O)c2ccc3c(c2)OCCO3)CC1	inactive
Cc1cccc(C2CC(c3ccccc3)=NN2c2ccc(S(N)(=O)=O)cc2)c1 (stereo not given)	inactive
CC1CN(c2nc3ccccc3nc2C(C#N)C(=O)NCc2ccc3c(c2)OCO3)CC(C)O1 (stereo not given)	inactive
O=C(c1ccoc1)N1CCC2(CC1)Oc1ccc(F)cc1C(=O)C21CC(c2ccc(Cl)cc2)=NO1 (stereo not given)	inactive
O=C(C[n+]1cc(-c2ccccc2)n2c1CCC2)N1c2ccccc2Sc2ccccc21	inactive
O=C(NC1CCCc2c1cnn2-c1ccccc1F)c1ccccn1 (stereo not given)	inactive
O=C(c1ccc2c(c1)OCO2)N1CCC2(CC1)Oc1ccc(F)cc1C(=O)C21CC(c2ccccc2)=NO1 (stereo not given)	inactive
CCCCCCCCCC[N+](C)(C)CC/C=C1/c2ccccc2Sc2ccc(Cl)cc21	inactive
O=C(CSc1nnc(Cc2cccs2)n1Cc1ccco1)Nc1cccc(Cl)c1	inactive
CC(C)C(=O)N1CCN(c2ccccc2NC(=O)c2ccc3c(c2)OCCO3)CC1	inactive
CN1Cc2cc(C(=O)c3ccccc3O)cnc2NC1=O	inactive
O=C(Nc1ccccc1)C1=C[C@@H](c2ccc(Br)cc2)C[C@@H](OCCCCO)O1	inactive
CC(C)C(=O)N1CCC2(CC1)Oc1ccc(F)cc1C(=O)C21CC(c2ccccc2)=NO1 (stereo not given)	inactive
COc1ccc([C@H]2CC(=O)C=C(c3ccnc4ccc(Cl)cc34)C2)cc1	inactive
Cc1ccc(CN2C(=O)C(CC(C)C)Nc3ncnc(N4CCN(c5ccccc5)CC4)c32)cc1 (stereo not given)	inactive
